The record followed here is PubChem BioAssay (NCI).

Each structure is given as a SMILES string. Compounds without any hit were thinned out: in the full panel of roughly 79,000, 15% have a hit. A number with no mark means an inactive call. Calls of active or inactive are those of the source. No stated cut-off is given here; in the data, active means growth inhibition above about 70%; inactive means the rest.

Assay [1] can be described thus: NCI Yeast Anticancer Drug Screen. Data for the rad50 strain (AID 155).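 Further: 0% = growth of vehicle-only cultures of the same strain.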 To be noted: S. cerevisiae rad50 strain growth inhibition, stronger effect = higher value. The method in brief: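 Compounds were tested on a yeast strain with an engineered DNA damage repair alteration; the reported value is growth inhibition normalised to vehicle treatment.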
Assay [2] is described as follows: NCI Yeast Anticancer Drug Screen. Data for the mec2-1 strain (AID 157). To be noted: S. cerevisiae mec2-1 strain, stronger effect = higher value. Summed up: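 Strain: mec2-1 (DNA repair/cell cycle alteration). Compound exposure, then growth measured; inhibition expressed relative to vehicle.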
The nature of assay [3]: NCI Yeast Anticancer Drug Screen. Data for the sgs1 mgt1 strain (AID 161).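 Further: 0% = growth of cultures given vehicle only.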 To be noted: S. cerevisiae sgs1 mgt1 strain, stronger effect = higher value. The method in brief:
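Read-out: growth inhibition vs vehicle controls. Cells: mutant yeast strain deficient in DNA damage repair.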

Assay [4] is described as follows: NCI Yeast Anticancer Drug Screen. Data for the cln2 rad14 strain (AID 165).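 Further: 0% = growth equal to vehicle treated cultures.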 To be noted: S. cerevisiae cln2 rad14 strain, stronger effect = higher value. The method in brief: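 Compounds are applied to the cln2 rad14 yeast strain, and growth is then compared with that of vehicle-treated cultures to give inhibition.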
Assay [5] can be described thus: NCI Yeast Anticancer Drug Screen. Data for the bub3 strain (AID 167). To be noted: S. cerevisiae bub3 mutant strain, stronger effect = higher value. Summed up: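 Growth of a checkpoint-deficient yeast mutant is measured after compound exposure. Values represent inhibition relative to vehicle.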
Assay [6] in a line: NCI Yeast Anticancer Drug Screen. Data for the mlh1 rad18 strain (AID 175). To be noted: S. cerevisiae mlh1 rad18 strain growth inhibition, stronger effect = higher value. The method in brief:
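Read-out is yeast growth inhibition, calculated against vehicle-only controls. The compound was applied to a strain engineered with DNA damage repair alterations.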

[7] abbreviates: at 5.0 µM (retest, dose inferred, filed as 0.5).
The mark [8] stands for this setting: at 50.0 µM (retest, dose inferred, filed as 5.0).

Regarding `Nc1ccc2c(c1)[nH]c(=O)c1cc(Cl)c(Cl)cc12`, the growth inhibition is 87% (active) in assay [1] (setting [7]); 94% (active) in assay [1] (setting [8]); 96.3% (active) in assay [1] (at 50.0 µM); 27% in assay [2] (setting [7]); 60% in assay [2] (setting [8]); 40.4% in assay [2] (at 50.0 µM). The growth inhibition in assay [3] (setting [7]) is 49%; in assay [3] (setting [8]), 70% (active); in assay [3] (at 50.0 µM), 78.2% (active); in assay [4] (setting [7]) it was 63%; in assay [4] (setting [8]) it was 77% (active); in assay [4] (at 50.0 µM), 13.1%. In addition, the growth inhibition in assay [5] (setting [7]) is -1%; in assay [5] (setting [8]), 84% (active); in assay [5] (at 50.0 µM), 9.65%; in assay [6] (setting [7]) it was 53%; in assay [6] (setting [8]), 85% (active); in assay [6] (at 50.0 µM), 92.9% (active).
In the case of `CCN(CC)CCNC(=O)c1ccc(N=Cc2cc(Cl)cc(Cl)c2O)cc1`, the growth inhibition in assay [1] (setting [7]) is 48%; in assay [1] (setting [8]), 49%; in assay [1] (at 50.0 µM), 81.2% (active); in assay [2] (setting [7]) it was 32%; in assay [2] (setting [8]), 48%; in assay [2] (at 50.0 µM), 91% (active). For the same compound, the growth inhibition in assay [3] (setting [7]) was 49%; in assay [3] (setting [8]) it was 97% (active); in assay [3] (at 50.0 µM) it was 88.8% (active); in assay [4] (setting [7]), 24%; in assay [4] (setting [8]), 99% (active); in assay [4] (at 50.0 µM) it was 84.8% (active). Besides, the growth inhibition in assay [5] (setting [7]) was 88% (active); in assay [5] (setting [8]) it was 97% (active); in assay [5] (at 50.0 µM), 89.2% (active); in assay [6] (setting [7]) it was 46%; in assay [6] (setting [8]), 39%; in assay [6] (at 50.0 µM), 85.7% (active).
Take `CC(=O)Oc1ccc(N2C(=O)C=CC2=O)cc1`: the growth inhibition in assay [1] (setting [7]) was 86% (active); in assay [1] (setting [8]) it was 99% (active); in assay [1] (at 50.0 µM), 98.8% (active); in assay [2] (setting [7]), 81% (active); in assay [2] (setting [8]), 100% (active); in assay [2] (at 50.0 µM) it was 99.1% (active). Also, the growth inhibition in assay [3] (setting [7]) was 67%; in assay [3] (setting [8]), 99% (active); in assay [3] (at 50.0 µM), 52%; in assay [4] (setting [7]) it was 56%; in assay [4] (setting [8]), 100% (active); in assay [4] (at 50.0 µM), 54.2%. Moreover, the growth inhibition in assay [5] (setting [7]) was 87% (active); in assay [5] (setting [8]), 99% (active); in assay [5] (at 50.0 µM), 99% (active); in assay [6] (setting [7]) it was 41%; in assay [6] (setting [8]), 100% (active); in assay [6] (at 50.0 µM) it was 52.5%.
For the compound `ClC1CC[N-]CC1.ClC1CC[N-]CC1.[Cl][Pt+2]([Cl])([Cl])[Cl]`, the growth inhibition was 50% in assay [1] (setting [7]); 96% (active) in assay [1] (setting [8]); 89.5% (active) in assay [1] (at 50.0 µM); 42% in assay [2] (setting [7]); 98% (active) in assay [2] (setting [8]); 90.9% (active) in assay [2] (at 50.0 µM). Moreover, the growth inhibition in assay [3] (setting [7]) is 58%; in assay [3] (setting [8]), 98% (active); in assay [3] (at 50.0 µM), 90.2% (active); in assay [4] (setting [7]), 36%; in assay [4] (setting [8]), 98% (active); in assay [4] (at 50.0 µM) it was 87.4% (active). Moreover, the growth inhibition in assay [5] (setting [7]) was 64%; in assay [5] (setting [8]) it was 98% (active); in assay [5] (at 50.0 µM), 93% (active); in assay [6] (setting [7]), 35%; in assay [6] (setting [8]) it was 96% (active); in assay [6] (at 50.0 µM), 91.7% (active).
For the compound `Cc1cc(C)c(S(=O)(=O)n2ccnc2)c(C)c1`, the growth inhibition in assay [1] (setting [7]) was -15%; in assay [1] (setting [8]), -45%; in assay [1] (at 50.0 µM) it was -13.9%; in assay [2] (setting [7]) it was 0%; in assay [2] (setting [8]), -11%; in assay [2] (at 50.0 µM), -29.6%. Moreover, the growth inhibition in assay [3] (setting [7]) is -17%; in assay [3] (setting [8]), -4%; in assay [3] (at 50.0 µM) it was -6.05%; in assay [4] (setting [7]), -3%; in assay [4] (setting [8]), 8%; in assay [4] (at 50.0 µM) it was 6.55%. Moreover, the growth inhibition in assay [5] (setting [7]) is -8%; in assay [5] (setting [8]), -26%; in assay [5] (at 50.0 µM), 10.3%; in assay [6] (setting [7]) it was -36%; in assay [6] (setting [8]), -77%; in assay [6] (at 50.0 µM) it was -0.9%.
As to `CCC(C)SC1SCC2C(=O)N(C)C3(CC3C)C(=O)OCC(NC(=O)c3nc4ccccc4cc3O)C(=O)NC(C)C(=O)N(C)C1C(=O)N(C)C1(CC1C)C(=O)OCC(NC(=O)c1nc3ccccc3cc1O)C(=O)NC(C)C(=O)N2C` (configuration not stated), the growth inhibition is 98% (active) in assay [1] (setting [7]); 89% (active) in assay [1] (setting [8]); 89.7% (active) in assay [1] (at 50.0 µM); 99% (active) in assay [2] (setting [7]); 92% (active) in assay [2] (setting [8]); 91.9% (active) in assay [2] (at 50.0 µM). In addition, the growth inhibition is 80% (active) in assay [3] (setting [7]); 93% (active) in assay [3] (setting [8]); 92.4% (active) in assay [3] (at 50.0 µM); 79% (active) in assay [4] (setting [7]); 94% (active) in assay [4] (setting [8]); 88.7% (active) in assay [4] (at 50.0 µM). The growth inhibition was 75% (active) in assay [5] (setting [7]); 93% (active) in assay [5] (setting [8]); 91.2% (active) in assay [5] (at 50.0 µM); 94% (active) in assay [6] (setting [7]); 84% (active) in assay [6] (setting [8]); 89.8% (active) in assay [6] (at 50.0 µM).
With `CCn1c2ccccc2c2ccc(N=Nc3ccc(N(C)C)cc3)cc21`, the growth inhibition is 34% in assay [1] (setting [7]); 92% (active) in assay [1] (setting [8]); 77% (active) in assay [1] (at 50.0 µM); 19% in assay [2] (setting [7]); 94% (active) in assay [2] (setting [8]); 78.5% (active) in assay [2] (at 50.0 µM). The growth inhibition in assay [3] (setting [7]) was 6%; in assay [3] (setting [8]) it was 92% (active); in assay [3] (at 50.0 µM) it was 79.5% (active); in assay [4] (setting [7]), 15%; in assay [4] (setting [8]), 84% (active); in assay [4] (at 50.0 µM), 85.7% (active). Further, the growth inhibition in assay [5] (setting [7]) was 10%; in assay [5] (setting [8]), 92% (active); in assay [5] (at 50.0 µM), 82.3% (active); in assay [6] (setting [7]), 18%; in assay [6] (setting [8]), 93% (active); in assay [6] (at 50.0 µM), 83.4% (active).
As for `C[C@]12C/C(=C/C(F)(F)F)C(=O)C[C@@H]1CC[C@@H]1[C@@H]2CC[C@]2(C)[C@@H](C(=O)O)CC[C@@H]12`, the growth inhibition was 32% in assay [1] (setting [7]); 91% (active) in assay [1] (setting [8]); 31.5% in assay [1] (at 50.0 µM); 92% (active) in assay [2] (setting [7]); 97% (active) in assay [2] (setting [8]); 39.4% in assay [2] (at 50.0 µM). The growth inhibition is 87% (active) in assay [3] (setting [7]); 95% (active) in assay [3] (setting [8]); 72.1% (active) in assay [3] (at 50.0 µM); 24% in assay [4] (setting [7]); 87% (active) in assay [4] (setting [8]); 55.7% in assay [4] (at 50.0 µM). Moreover, the growth inhibition was 89% (active) in assay [5] (setting [7]); 95% (active) in assay [5] (setting [8]); 26.1% in assay [5] (at 50.0 µM); 93% (active) in assay [6] (setting [7]); 96% (active) in assay [6] (setting [8]); 48.4% in assay [6] (at 50.0 µM).
For the compound `CC1=NOC(=O)/C1=C/C=C/c1ccccc1`, the growth inhibition in assay [1] (setting [7]) was -7%; in assay [1] (setting [8]), 47%; in assay [1] (at 50.0 µM), 87.1% (active); in assay [2] (setting [7]) it was 3%; in assay [2] (setting [8]), 79% (active); in assay [2] (at 50.0 µM), 86.3% (active). Moreover, the growth inhibition was 9% in assay [3] (setting [7]); 89% (active) in assay [3] (setting [8]); 90.3% (active) in assay [3] (at 50.0 µM); 22% in assay [4] (setting [7]); 28% in assay [4] (setting [8]); 40.1% in assay [4] (at 50.0 µM). Moreover, the growth inhibition in assay [5] (setting [7]) is -23%; in assay [5] (setting [8]), 66%; in assay [5] (at 50.0 µM), 60.8%; in assay [6] (setting [7]) it was 2%; in assay [6] (setting [8]), 80% (active); in assay [6] (at 50.0 µM) it was 79.2% (active).
